From PubChem
The full list was thinned out, with hits kept by preference.
DUSP3 inh: blocks the human dual specificity phosphatase VHR1. recombinant VHR phosphatase, colorimetric substrate read-out. inhibition, % at 20 µM. hit rate 0.7% among 50,000. AID 1992; in the data active means inhibition above about 60%
Target sequence (P51452 whole entry, looked up): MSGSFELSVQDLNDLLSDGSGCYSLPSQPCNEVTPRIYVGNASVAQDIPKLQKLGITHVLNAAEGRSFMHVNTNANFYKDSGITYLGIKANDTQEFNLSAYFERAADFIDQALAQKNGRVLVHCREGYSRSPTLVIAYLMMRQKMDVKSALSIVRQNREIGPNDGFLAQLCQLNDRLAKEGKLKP
* marks the source's active call; other numbers are inactive results.

SMILES | DUSP3 inh
CC(=O)Nc1ccc2c(c1)C1C=CCC1C(C(=O)O)N2 (stereo not given) | -2
COc1ccc(/C=C2\SC(=S)N(CCC(N)=O)C2=O)cc1 | -8
O=C(O)/C=C/c1ccc(-c2ccc(Cl)c(Cl)c2)o1 | 3
CN(C)c1ccc(/C=N/NC(=O)Cn2c3ccccc3c(=O)c3ccccc32)cc1[N+](=O)[O-] | -14
CCOC(=O)c1ccc(N2NC(=O)/C(=C/c3ccc(Cl)c([N+](=O)[O-])c3)C2=O)cc1 | -9
O=C1c2ccccc2/C(=N/N=C/C=C/c2ccco2)C1C(=O)C(c1ccccc1)c1ccccc1 (stereo not given) | 88*
O=C(O)c1cccc2c1NC(c1ccc([N+](=O)[O-])cc1)C1CC=CC21 (stereo not given) | 49
O=C(c1cccs1)N1CCN(c2cccc(Cl)c2)CC1 | -7
CCOC(=O)c1c(-c2ccc(C)cc2)csc1NC(=O)C1CC1 | 3
O=c1c2ccccc2nc(/C=C/c2cccc(Br)c2)n1-c1ccccc1O | -6
O=C(Nc1ccccc1)C1C2/C=C\CCCCC21 (stereo not given) | 100*
CCO/C(=N\S(=O)(=O)c1ccc(Br)cc1)c1ccccc1 | -24
CC(=O)Nc1ccc(S(=O)(=O)NC(=O)C23CC4CC(CC(C4)C2)C3)cc1 | -5
COc1cccc(CNc2ccc3c(c2)nc(C)n3C)c1OC | 44
O=C(Nc1cccc2ccccc12)C1C(c2ccccc2)=C1c1ccccc1 | 100*
Cc1nc(=O)c(-c2ccccc2)c(C)n1-c1ccc(C(=O)O)c(O)c1 | 8
O=C(Nc1ccccc1)C1C2C3CCC(C3)C12 (stereo not given) | -5
O=C(O)C1Nc2c(Cl)cc(Cl)cc2C2C=CCC12 (stereo not given) | 97*
O=C1CC(c2ccccc2)CC2=C1C(c1ccc(F)c(Br)c1)Nc1ccccc1N2 (stereo not given) | -6
CCCCOc1ccc(C(=O)Nc2cccc(OC)c2)cc1 | 63
O=C(O)c1cc(-c2cn[nH]c2-c2ccccc2)nc2ccc3ccccc3c12 | 110*
Cc1ccc(/C=C2\C(=O)NC(=S)N(c3ccc(Br)cc3C)C2=O)o1 | 82*
COc1cc(NC(=O)c2ccccc2Cl)cc(OC)c1 | -22
Cc1ccccc1OCC(=O)Nc1nc(-c2ccc(Br)cc2)cs1 | -16
O=C1NC(=S)NC(=O)C1=Cc1ccc(OCc2cccc(C(=O)O)c2)cc1 | -13
SMILES | DUSP3 inh
N#C/C(=C\c1ccccc1Cl)c1nc(-c2ccc(Cl)c(Cl)c2)cs1 | -5
O=C1C=C(NCc2ccc3c(c2)OCO3)CC(c2ccccc2)C1 (stereo not given) | 101*
COc1ccc(NC(=O)C(=O)NCCc2ccc(OC)c(OC)c2)cc1Cl | 6
O=C1C(Cl)=CC(=NS(=O)(=O)c2ccc(Cl)cc2)c2ccccc21 | 4
CC(C)(C)NCCOc1ccc(Br)cc1 | -78
C=CCOc1c(Cl)cc(/C=C2\C(=O)NN(c3ccc(Cl)c(Cl)c3)C2=O)cc1OC | 34
COc1ccc(NC(=O)C(C)c2ccc(CC(C)C)cc2)cc1 (stereo not given) | -4
Cc1ccccc1NC(=O)CC1CCCCC1 | 39
Cc1ccc(S(=O)(=O)N2CCN(c3ccc([N+](=O)[O-])c(N4CCOCC4)c3)CC2)cc1 | -14
Cc1cccc(N2C(=O)CC(N3CCN(c4ccc(F)cc4)CC3)C2=O)c1 (stereo not given) | 0
Cc1ccc(-n2cc(C=C3C(=O)NC(=O)NC3=O)cn2)cc1C | 105*
CC(=O)Nc1ccc(N2C(=O)c3cccc4c([N+](=O)[O-])ccc(c34)C2=O)cc1 | -55
O=C1CC(c2ccccc2)CC2=C1C(c1ccc(Cl)c(Cl)c1)Nc1ccccc1N2 (stereo not given) | -17
Cc1ccc(-c2ccc(OCC(=O)NCc3ccccc3)cc2)cc1 | 41
CN(C)c1ccc(/C=C/C=C/c2cc[n+](CCCS(=O)(=O)[O-])cc2)cc1 | 100*
Cc1ccc(C2Nc3ccc(C(=O)c4ccccc4)cc3NC3=C2C(=O)CC(C)(C)C3)o1 (stereo not given) | -5
CC(=O)c1ccc(N2C(=O)C3C4C=CC(CC4)C3C2=O)cc1 (stereo not given) | -20
CC(c1ccccc1)N1C(=O)/C(=C\c2ccc(Cl)cc2Cl)SC1=S (stereo not given) | 4
CCOC(=O)c1c(-c2ccc(C(C)C)cc2)csc1N | 15
COc1ccc(/C=C2\SC(N3CCCCCC3)=NC2=O)cc1OC | 9
CCOC(=O)C1=C(C)NC(SC)=NC1c1ccc(OC)cc1 (stereo not given) | 1
CCC1CCc2c(sc(N)c2C#N)C1 (stereo not given) | -16
CCOC(=O)C1=NNC(C(=O)c2ccc(OC)cc2)C1c1ccccc1Cl (stereo not given) | 105*
COC(=O)c1c(-c2ccc(C(C)(C)C)cc2)csc1N | 95*
Cc1nc2ccccn2c(=O)c1[N+](=O)[O-] | 4
SMILES | DUSP3 inh
N/C(=N\N=C\c1c[nH]c2ccccc12)c1nonc1N | -32
COc1cc([N+](=O)[O-])ccc1NC(=O)c1ccc(S(=O)(=O)N2CC(C)OC(C)C2)cc1 (stereo not given) | -16
N#Cc1c(N)sc2c1CCCCCC2 | 18
CCc1ccc(CNCCc2ccc(OC)cc2)cc1 | 6
CN(C)c1ccc(/C=N/NC(=O)c2ccc(O)cc2O)cc1Br | 1
Nc1ccc(Oc2ccc(N)c(N)c2)cc1N | 75*
COC(=O)c1ccc(COc2ccc3c4c(c(=O)oc3c2C)CCCC4)cc1 | 4
CCN1/C(=C\C=C\c2n(CCCS(=O)(=O)[O-])c3cc(C#N)ccc3[n+]2CC)Oc2ccc(-c3ccccc3)cc21 | -15
NNc1nnc2c(n1)[nH]c1ccc(Br)cc12 | 37
O=c1[nH]c(/C=C/c2ccc3c(c2)OCO3)nc2ccccc12 | -7
O=C1CC(c2ccccc2)CC2=C1C(c1cccc(Cl)c1Cl)Nc1ccccc1N2 (stereo not given) | 2
COc1ccc(N2Cc3ccc(C(=O)N/N=C\c4ccc(Br)cc4)cc3C2)cc1 | -15
CC(C)Oc1ccccc1C1CC(=O)Nc2c1cc(Br)c1ccccc21 (stereo not given) | 108*
c1ccc(NCc2ccc3c(c2)OCO3)cc1 | 7
Cc1c(Cl)cccc1N=C1NC(=O)/C(=C/c2cccc(O)c2)S1 | 2
O=C(/C=C/c1ccco1)Nc1ccc(O)cc1C(=O)O | -15
COc1ccc(Br)cc1/C=C/C(=O)c1ccc(C)cc1 | 1
COC(=O)c1ccccc1NC(=O)CN(c1cccc([N+](=O)[O-])c1)S(=O)(=O)c1ccccc1 | -23
CCCC(=O)Nc1ccc(NC(=S)NC(=O)c2ccco2)cc1 | -24
COc1ccc(C2CC(=O)C3=C(C2)Nc2ccccc2NC3c2cccc(F)c2)cc1OC (stereo not given) | 9
O=C1NC(=O)N(c2ccc(Cl)cc2)C(=O)/C1=C/c1ccccc1 | -29
Cc1ccc(NC(=O)CC2CCCCC2)cc1 | 6
Cc1nnc(Nc2cccc(Nc3nnc(C)c4ccccc34)c2)c2ccccc12 | 3
COc1ccc(N2C(=O)NC(=O)/C(=C/c3cccc(OC)c3O)C2=O)cc1 | 77
CCc1ccc(S(=O)(=O)Nc2ccc([N+](=O)[O-])c3ccccc23)cc1 | 0
COc1ccccc1C/C(N)=N/OC(=O)c1ccc(I)cc1 | 4
CC(C)=C1C(=O)NN(c2cccc(Br)c2)C1=O | 81*
CCOC(=O)c1c(N)sc2c1CCN(Cc1ccccc1)C2 | 96*
CC1=C(C(=O)OCc2ccccc2)C(c2ccccc2[N+](=O)[O-])CC(=O)N1 (stereo not given) | 97*
CC(=O)Nc1cc(-c2ccc(Cl)cc2)nn1-c1ccccc1 | 4
